GRIN3A LBD mod: modulators (binders) of human NR3A ligand-binding domain. NR3A LBD differential scanning fluorimetry, Tm shift; 0% = protein alone, 100% = glycine-bound protein. Tm shift relative to glycine control, % at 25 µM. actives 2.5% (n = 340,000). AID 1259313;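 active = melting temperature shift of at least 10% of the positive control shift, at one fixed dose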
HGIII-sPLA2 inh: Inhibits HGIII-sPLA2 liposome hydrolysis, primary screen; Q9NZ20; QFRET BODIPY PC-A2 liposome hydrolysis, fluorescence; actives 0.56% (n = 370,000); inhibition, % at 12.2 µM;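 active = inhibition above mean plus 3 SD of compounds lying within the high and low control bounds, cut at about 19% in these data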;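 note: 0% = median of test compound wells and 100% = no enzyme DMSO wells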
FAS TE block: FAS thioesterase (human) inhibition. P49327. recombinant FAS-TE, OMFH fluorogenic substrate, fluorescence endpoint. inhibition, % at 15 µM. actives 0.67% (n = 360,000). AID 602261;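 active = compounds whose normalised, plate-corrected inhibition of enzyme fluorescence in the single-dose primary screen is 50% or more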;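 note: 0% = DMSO with enzyme and 100% = substrate without enzyme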
ADAM10 inh: ADAM10 inhibition, QFRET primary screen; actives 0.62% (n = 370,000); O14672; recombinant ADAM10, EDANS/DABCYL FRET peptide cleavage, 3 h; inhibition, % at 7 µM;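 active = inhibition above a per-campaign cutoff equal to the mean of compounds falling between control-based bounds plus 3 SD, cut at about 20% in these data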;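 note: 0% = DMSO wells while the 100% control is not disclosed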
ADAM17 inh: inhibitors of human ADAM17. P78536. actives 0.83% (n = 370,000). recombinant ADAM17, EDANS/DABCYL FRET peptide cleavage. inhibition, % at 6.95 µM;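 active = inhibition above the mean of compounds lying between control limits plus 3 SD, set per campaign, cut at about 8.5% in these data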;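 note: 0% = DMSO-only wells as the low control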
Target sequence (P78536 215-824 limits assumed): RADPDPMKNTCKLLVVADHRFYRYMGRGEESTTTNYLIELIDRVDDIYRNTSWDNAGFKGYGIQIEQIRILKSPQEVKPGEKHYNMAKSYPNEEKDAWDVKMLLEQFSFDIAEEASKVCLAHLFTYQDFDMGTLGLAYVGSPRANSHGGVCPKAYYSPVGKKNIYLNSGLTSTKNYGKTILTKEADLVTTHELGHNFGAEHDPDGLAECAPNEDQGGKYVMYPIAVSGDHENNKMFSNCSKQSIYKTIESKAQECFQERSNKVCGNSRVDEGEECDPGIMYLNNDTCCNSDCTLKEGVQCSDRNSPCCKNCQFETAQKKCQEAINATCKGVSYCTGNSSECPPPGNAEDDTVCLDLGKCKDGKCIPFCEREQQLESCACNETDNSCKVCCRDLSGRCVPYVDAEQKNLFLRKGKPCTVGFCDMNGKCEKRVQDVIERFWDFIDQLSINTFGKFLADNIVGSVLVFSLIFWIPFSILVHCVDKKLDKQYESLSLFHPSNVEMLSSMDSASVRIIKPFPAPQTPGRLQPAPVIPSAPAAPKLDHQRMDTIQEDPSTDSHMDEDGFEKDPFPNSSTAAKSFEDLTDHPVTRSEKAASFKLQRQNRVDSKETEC
The depositor's hits bear a star; i = inactive; nt = no result given. Shown are actives, neighbours in structure and some others; about 4.3% of the full set was active somewhere.

SMILES	GRIN3A LBD mod	HGIII-sPLA2 inh	FAS TE block	ADAM10 inh	ADAM17 inh
O=C(Nc1ccc(Oc2ccc(Cl)cc2)c(Cl)c1)c1cc(I)cc(I)c1O	31*	-2	40	-11	-6
CCOc1ccc(N=Nc2ccc(O)c3ncccc23)cc1	-2	-2	0	0	0
CCOC(=O)Cn1cc(CN2C(C(=O)OC)CN(Cc3ccc(F)cc3)CCS2(=O)=O)nn1 (configuration not stated)	nt	7	nt	8	2
CC1CN(Cc2ccccc2)c2nc3c(c(=O)[nH]c(=O)n3C)n2C1 (configuration not stated)	29*	1	-8	-6	-5
CCOC(=O)/C(C#N)=N/Nc1ccc(S(=O)(=O)N2CCc3ccccc32)cc1	24*	-37	29	6	7
COc1ccc(/C=N\NS(=O)(=O)c2ccc(C)cc2)cc1COc1ccccc1[N+](=O)[O-]	12*	-7	27	7	0
Cc1ccccc1Cn1cc(CN2[C@@H](CC(C)C)COc3cc(Br)ccc3S2(=O)=O)nn1	nt	0	nt	3	-2
CC(C)CC(=O)N1CCN(c2ccc([N+](=O)[O-])c(NCc3ccccc3)c2)CC1	4	-22	27	18	13*
CN(CC#Cc1ccccc1)C(N)=NC(=O)/C=C/c1cccc(C(F)(F)F)c1	nt	-2	nt	-2	-3
COC(=O)c1sc(NC(=O)c2cc(-c3ccccc3)nc3ccccc23)c(C#N)c1C	21*	-5	10	-4	-1
CC(=O)c1ccc(-c2cc(C(C)=O)c3n(c2=O)CCC3)cc1	nt	0	nt	i	-459
COc1ccc(Nc2nc(NCc3ccco3)nc(N/N=C/c3ccc(O)cc3)n2)cc1	19*	-25	9	3	4
CCOC(=O)c1ccc(Nc2ccc(-c3ccc(OC)c(OC)c3)nn2)cc1	26*	-7	0	4	0
O=c1cc(CO)oc2ccccc12	-4	3	-10	-3	-6
O=C(O)CCN1C(=O)/C(=C/c2cn(-c3ccccc3)nc2-c2cccs2)SC1=S	29*	-7	1	1	-5
CCc1ccccc1NC(=O)N1CCCC(CCC(=O)N(C)CCc2ccccn2)C1 (configuration not stated)	0	3	-5	0	-2
OC(c1ccccc1)(c1ccccc1)C1CCN(CCCNc2ccccc2Br)CC1	nt	-16	nt	8	3
COc1ccc(CN2C(=O)[C@@](O)(c3cccn3C)c3cc(Br)ccc32)cc1	nt	-14	nt	11	2
Nc1ccc(N=Nc2ccccc2)cc1[N+](=O)[O-]	29*	-1	18	11	3
COc1cc(/C=C/C(=O)N2C(=O)c3cccc(N)c3C2=O)cc(OC)c1OC	1	10	-7	-144	-46
CC[C@@H]1/C(=C/c2ccccc2)N2C(=O)C[C@@H](c3ccccc3)N=C2N1Cc1ccc(OC)cc1OC	nt	-3	nt	-5	-4
O=C(NN1C(=O)/C(=C/c2cccc(O)c2)SC1=S)c1ccccc1O	23*	-14	-3	2	-2
CCOC(=O)C1CCN(C(=O)c2ccc(C)c(S(=O)(=O)N3CCCC3)c2)CC1	11*	4	-2	-3	-1
O=c1c2ccccc2oc2ccc(-c3ccc4[nH]ccc4c3)cc12	18*	-23	23	14	4
CC(=O)Nc1ccc(NC(=O)/C=C/c2cccc(C(F)(F)F)c2)cc1	18*	-20	-3	-49	-19
SMILES	GRIN3A LBD mod	HGIII-sPLA2 inh	FAS TE block	ADAM10 inh	ADAM17 inh
CN1C(C(=O)NCc2ccccc2)CC2Cn3c(nc4cc5ccccc5cc43)C21 (configuration not stated)	12*	1	-6	-28	-2
CC1=NN(C(N)=S)C(=O)C1N=Nc1ccccc1Cl (configuration not stated)	3	-1	-1	-2	-1
COc1ccc(Nc2oc(-c3ccc(Cl)cc3)nc2C#N)cc1	-4	4	0	-61	-20
N#Cc1cc(-c2ccccc2)oc1/N=C/c1ccccc1O	18*	7	8	-152	-35
O=C(Nc1ccc(C(O)(C(F)(F)F)C(F)(F)F)cc1)c1ccc(F)cc1F	nt	-12	nt	12	4
COC(=O)[C@]12C[C@H](CC(=O)NCCCCc3ccccc3)C(=O)N(Cc3cccc4ccccc34)C1=C[C@H](COCc1ccccc1)O[C@@H]2C	nt	-19	nt	9	-1
O=c1c(Cc2ccc(Cl)cc2)c(O)ccn1Cc1cccc(Cl)c1	-7	-2	10	3	-2
CCOC(=O)[C@@]12CCCC=C1N(CCc1ccc(Cl)cc1)C(=O)[C@H]2CC(=O)N1CCCCC1	nt	-3	nt	1	3
Cc1nc(C)c(-c2csc(Nc3ccc(F)cc3)n2)s1	15*	-22	17	1	-2
O=C(Cn1c(=O)oc2ccccc21)Nc1nc(-c2ccc(Br)cc2)cs1	15*	2	-16	5	-1
O=C(Nc1ccc(NC(=O)c2cccs2)cc1)c1ccc2c(c1)OCCO2	29*	1	1	-5	-8
Cn1c(O)c(/C=C2\C=Nc3ccccc32)sc1=Nc1ccc(C(=O)O)cc1	-2	-18	3	7	-6
O=C(Nc1ccc(NC(=O)c2cccs2)cc1)c1ccc2c(c1)OCO2	14*	-2	-2	-6	-7
O=C(Nc1ccccc1OC(F)F)c1ccccc1	0	3	0	4	-2
CN(C)c1ccc(/C=N/NC(=O)c2cc(-c3ccc4c(c3)OCO4)n[nH]2)cc1	12*	2	-14	-20	-9
Cc1cccc(CNC(=S)OC2CCC23CCC(c2ccccc2)CC3)c1 (configuration not stated)	nt	4	nt	1	0
CCNC(=O)c1cc2c(c(-c3cccc(-c4cccc(C(=O)N(C)C)c4)c3)n1)[C@@H](CCO)N(S(=O)C(C)(C)C)C2 (some centres not stated)	nt	-11	-15	-20	-6
COc1ccc(NC(=O)c2cc(-c3ccccc3Cl)on2)cc1	37*	-2	21	1	-4
Cc1sc2ncnc(N3CCC(C(=O)N(C)CC(=O)Nc4cccc(F)c4)CC3)c2c1C	nt	-12	7	-2	-1
CCc1cccc(CC)c1NC(=O)NC1CCCCC1	13*	-5	-5	-2	-3
COC(=O)[C@]1(CC(C)C)NC=C(C(=O)c2ccccc2)[C@@H]1c1cccc(C(F)(F)F)c1	nt	-40	nt	5	1
CCCCCCCCOC(=O)C(NC(=O)CCC(=O)Nc1ccc(S(N)(=O)=O)cc1)C(O)c1ccccc1 (configuration not stated)	-2	2	2	-3	8

Assay outcomes deposited in PubChem by several laboratories.
